From article PMC7862700, “An all-to-all approach to the identification of sequence-specific readers for epigenetic DNA modifications on cytosine” come the findings set out here.

Test in all cases: DAPPL (digital affinity profiling via proximity ligation, sequencing); 10 mM Tris-HCl pH 7.5, 50 mM NaCl, 1 mM DTT, 4% glycerol, room temperature, 30 min; GST-TFs on glutathione beads, 16-mer random dsDNA library, 0.1% formaldehyde crosslink after washing; high values mean tight binding
The target in one experiment is T1, FEV (Homo sapiens, UniProt Q99581 1-238).
T1 sequence: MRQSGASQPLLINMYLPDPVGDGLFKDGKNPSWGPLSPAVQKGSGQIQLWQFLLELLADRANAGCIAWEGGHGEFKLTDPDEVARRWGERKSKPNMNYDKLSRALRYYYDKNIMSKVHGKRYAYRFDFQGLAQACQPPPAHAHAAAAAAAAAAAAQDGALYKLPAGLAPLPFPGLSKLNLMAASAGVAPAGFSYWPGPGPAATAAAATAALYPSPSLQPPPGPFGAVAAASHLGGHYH
Particulars: protein: recombinant; tags: N-terminal GST; dsDNA, one strand shown. The method, boiled down: (§1)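 In yeast, human transcription factors were expressed with a GST fusion, then pulled down on glutathione beads and given DNA barcodes. Pooled with a tag-only sample, they were exposed to 200 nmole of a 16-mer random double-stranded DNA library (Tris/NaCl/DTT/glycerol buffer, room temperature, 30 min), washed, crosslinked with 0.1% formaldehyde, proximity-ligated using BsaI/T4 ligase for 1 h at 37 °C, PCR-amplified and read on an Illumina NextSeq500. Each hexamer's frequency of reads for a factor, divided by the matching frequency for the tag-only sample, gives the binding signal.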

The target in the next experiment is ETV5 (Homo sapiens, UniProt P41161 1-510). The following applies: protein: recombinant; tags: N-terminal GST; dsDNA, one strand shown. The procedure, abridged:
as §1

The target of a further experiment is HSF1 (Homo sapiens, UniProt Q00613 1-529). The following applies: protein: recombinant; tags: N-terminal GST; chain copies: 3; dsDNA, one strand shown. The method, boiled down: as §1
Chain of HSF1 (Q00613 whole entry): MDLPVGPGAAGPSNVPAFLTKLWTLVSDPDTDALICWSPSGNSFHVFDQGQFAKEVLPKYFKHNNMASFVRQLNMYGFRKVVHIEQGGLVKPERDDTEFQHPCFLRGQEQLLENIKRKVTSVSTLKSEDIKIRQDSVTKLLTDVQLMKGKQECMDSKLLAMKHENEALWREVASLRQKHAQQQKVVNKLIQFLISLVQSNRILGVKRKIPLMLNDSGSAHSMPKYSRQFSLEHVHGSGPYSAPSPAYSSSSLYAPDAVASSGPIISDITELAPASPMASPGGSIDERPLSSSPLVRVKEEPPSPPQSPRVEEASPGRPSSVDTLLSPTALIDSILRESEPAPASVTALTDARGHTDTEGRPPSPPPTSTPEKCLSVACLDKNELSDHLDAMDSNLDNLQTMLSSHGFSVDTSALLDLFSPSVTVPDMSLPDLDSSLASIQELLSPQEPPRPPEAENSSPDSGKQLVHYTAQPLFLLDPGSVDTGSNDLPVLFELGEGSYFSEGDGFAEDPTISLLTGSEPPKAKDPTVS
Another experiment deals with T2, SPIC (Homo sapiens, UniProt Q8N5J4 1-248).
T2 sequence: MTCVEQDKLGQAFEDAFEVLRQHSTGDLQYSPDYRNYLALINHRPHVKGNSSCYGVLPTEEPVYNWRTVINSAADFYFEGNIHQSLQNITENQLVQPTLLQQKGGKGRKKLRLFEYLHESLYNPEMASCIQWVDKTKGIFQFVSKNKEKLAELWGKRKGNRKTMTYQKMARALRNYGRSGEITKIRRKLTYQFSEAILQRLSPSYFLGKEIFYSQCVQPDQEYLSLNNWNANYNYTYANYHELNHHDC
The following applies: protein: recombinant; tags: N-terminal GST; dsDNA, one strand shown. The method, boiled down:
as §1

The target of a further experiment is ELF4 (Homo sapiens, UniProt Q99607 1-663). The following applies: protein: recombinant; tags: N-terminal GST; dsDNA, one strand shown. The method, boiled down:
as §1

A further experiment addresses T3, ELK4 (Homo sapiens, UniProt P28324-2 1-405).
T3 sequence: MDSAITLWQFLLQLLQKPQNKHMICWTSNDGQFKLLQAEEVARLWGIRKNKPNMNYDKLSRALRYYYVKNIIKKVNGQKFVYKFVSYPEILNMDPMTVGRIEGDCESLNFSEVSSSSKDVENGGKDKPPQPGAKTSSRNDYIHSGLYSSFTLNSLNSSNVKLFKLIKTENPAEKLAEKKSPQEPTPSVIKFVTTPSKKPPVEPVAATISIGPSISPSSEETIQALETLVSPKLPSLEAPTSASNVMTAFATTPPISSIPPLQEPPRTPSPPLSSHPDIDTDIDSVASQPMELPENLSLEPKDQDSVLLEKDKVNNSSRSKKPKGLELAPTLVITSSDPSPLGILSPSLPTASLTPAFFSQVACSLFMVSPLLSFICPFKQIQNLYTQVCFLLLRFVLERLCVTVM
The following applies: protein: recombinant; tags: N-terminal GST; dsDNA, one strand shown. The procedure, abridged:
as §1

The target in the next experiment is T4, ETV2 (Homo sapiens, UniProt O00321 1-342).
T4 sequence: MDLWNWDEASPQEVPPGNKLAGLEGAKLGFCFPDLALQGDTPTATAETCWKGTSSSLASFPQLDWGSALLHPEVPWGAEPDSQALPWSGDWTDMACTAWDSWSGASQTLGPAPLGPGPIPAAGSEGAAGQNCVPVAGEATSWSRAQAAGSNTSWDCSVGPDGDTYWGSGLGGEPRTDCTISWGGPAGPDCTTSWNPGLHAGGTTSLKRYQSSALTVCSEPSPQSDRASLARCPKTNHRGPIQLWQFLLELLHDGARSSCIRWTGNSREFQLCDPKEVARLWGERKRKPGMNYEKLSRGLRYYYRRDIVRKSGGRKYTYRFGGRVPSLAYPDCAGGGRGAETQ
The following applies: protein: recombinant; tags: N-terminal GST; dsDNA, one strand shown. The procedure, abridged: as §1

Another experiment addresses T5, ELF3 (Homo sapiens, UniProt P78545 1-371).
T5 sequence: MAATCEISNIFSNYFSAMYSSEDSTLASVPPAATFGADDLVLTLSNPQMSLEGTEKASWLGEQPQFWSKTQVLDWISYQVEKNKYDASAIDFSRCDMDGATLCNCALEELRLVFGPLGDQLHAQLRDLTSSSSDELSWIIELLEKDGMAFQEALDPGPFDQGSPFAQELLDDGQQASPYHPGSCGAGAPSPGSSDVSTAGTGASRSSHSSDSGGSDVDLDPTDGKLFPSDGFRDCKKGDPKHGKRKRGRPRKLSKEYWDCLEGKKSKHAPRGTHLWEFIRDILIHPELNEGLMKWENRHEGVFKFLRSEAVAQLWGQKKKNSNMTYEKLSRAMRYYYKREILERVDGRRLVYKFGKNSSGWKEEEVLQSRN
Particulars: protein: recombinant; tags: N-terminal GST; dsDNA, one strand shown. The procedure, abridged:
as §1

A further experiment has as its target CRX (Homo sapiens, UniProt O43186 1-299). Particulars: protein: recombinant; tags: N-terminal GST; dsDNA, one strand shown. The procedure, abridged: as §1
For another experiment, the target named is ETV1 (Homo sapiens, UniProt P50549 1-477). Particulars: protein: recombinant; tags: N-terminal GST; dsDNA, one strand shown. The method, boiled down: as §1
Chain of ETV1 (P50549 whole entry): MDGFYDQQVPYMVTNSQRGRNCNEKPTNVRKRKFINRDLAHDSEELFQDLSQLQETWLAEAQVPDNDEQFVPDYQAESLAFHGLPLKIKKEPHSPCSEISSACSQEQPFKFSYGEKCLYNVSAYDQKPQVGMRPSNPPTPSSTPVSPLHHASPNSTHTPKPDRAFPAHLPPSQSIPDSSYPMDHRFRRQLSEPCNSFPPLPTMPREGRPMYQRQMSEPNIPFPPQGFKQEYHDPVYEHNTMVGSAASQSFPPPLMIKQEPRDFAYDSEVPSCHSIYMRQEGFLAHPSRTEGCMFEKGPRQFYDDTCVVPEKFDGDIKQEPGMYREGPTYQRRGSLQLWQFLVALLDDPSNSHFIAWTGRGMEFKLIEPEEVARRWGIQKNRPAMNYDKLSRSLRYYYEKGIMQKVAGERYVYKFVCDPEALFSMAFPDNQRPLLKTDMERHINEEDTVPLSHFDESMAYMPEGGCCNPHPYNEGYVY
The next experiment has as its target T6, ERF (Homo sapiens, UniProt P50548 1-548).
T6 sequence: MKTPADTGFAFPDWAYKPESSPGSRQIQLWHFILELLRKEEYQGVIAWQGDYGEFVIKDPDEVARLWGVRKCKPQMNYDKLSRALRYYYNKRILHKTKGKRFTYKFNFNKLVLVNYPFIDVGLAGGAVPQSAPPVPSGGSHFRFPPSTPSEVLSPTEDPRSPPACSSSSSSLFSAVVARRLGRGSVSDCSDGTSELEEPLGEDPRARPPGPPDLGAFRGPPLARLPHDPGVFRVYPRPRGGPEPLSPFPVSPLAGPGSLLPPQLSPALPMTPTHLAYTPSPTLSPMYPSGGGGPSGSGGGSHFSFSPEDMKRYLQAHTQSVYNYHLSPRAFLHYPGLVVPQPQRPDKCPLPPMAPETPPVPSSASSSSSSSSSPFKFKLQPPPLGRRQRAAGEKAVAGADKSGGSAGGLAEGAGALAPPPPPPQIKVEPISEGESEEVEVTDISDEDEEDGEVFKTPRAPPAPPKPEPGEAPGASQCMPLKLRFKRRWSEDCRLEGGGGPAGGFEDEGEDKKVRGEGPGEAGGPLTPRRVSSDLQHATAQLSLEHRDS
Particulars: protein: recombinant; tags: N-terminal GST; dsDNA, one strand shown. The procedure, abridged: as §1

Another experiment concerns the target T7, ETV3L (Homo sapiens, UniProt Q6ZN32 1-361).
T7 sequence: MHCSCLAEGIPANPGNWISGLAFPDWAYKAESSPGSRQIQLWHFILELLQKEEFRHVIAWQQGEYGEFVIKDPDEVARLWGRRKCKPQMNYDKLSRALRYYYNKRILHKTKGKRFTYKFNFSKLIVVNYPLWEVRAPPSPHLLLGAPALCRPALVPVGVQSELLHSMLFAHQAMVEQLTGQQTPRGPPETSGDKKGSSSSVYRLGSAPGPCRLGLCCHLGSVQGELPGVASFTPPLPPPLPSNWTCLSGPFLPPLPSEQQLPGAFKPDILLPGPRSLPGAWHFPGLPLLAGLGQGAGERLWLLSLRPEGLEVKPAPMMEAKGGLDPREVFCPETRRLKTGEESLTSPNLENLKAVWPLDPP
Particulars: protein: recombinant; tags: N-terminal GST; dsDNA, one strand shown. The procedure, abridged: as §1

The target in a further experiment is T8, ETS2 (Homo sapiens, UniProt P15036 1-469).
T8 sequence: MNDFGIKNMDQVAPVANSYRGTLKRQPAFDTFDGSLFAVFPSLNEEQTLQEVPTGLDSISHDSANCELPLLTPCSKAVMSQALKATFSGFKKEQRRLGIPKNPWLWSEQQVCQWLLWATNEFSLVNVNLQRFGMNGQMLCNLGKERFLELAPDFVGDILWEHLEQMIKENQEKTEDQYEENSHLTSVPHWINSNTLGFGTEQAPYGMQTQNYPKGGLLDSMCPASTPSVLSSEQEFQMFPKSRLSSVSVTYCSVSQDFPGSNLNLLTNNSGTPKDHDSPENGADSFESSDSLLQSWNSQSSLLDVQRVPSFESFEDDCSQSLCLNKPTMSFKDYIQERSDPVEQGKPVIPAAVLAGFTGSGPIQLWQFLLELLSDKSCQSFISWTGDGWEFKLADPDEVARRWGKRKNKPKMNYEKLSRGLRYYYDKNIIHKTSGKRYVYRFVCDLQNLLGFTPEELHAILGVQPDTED
Particulars: protein: recombinant; tags: N-terminal GST; dsDNA, one strand shown. The method, boiled down: as §1

The target of another experiment is T9, SPDEF (Homo sapiens, UniProt O95238 1-335).
T9 sequence: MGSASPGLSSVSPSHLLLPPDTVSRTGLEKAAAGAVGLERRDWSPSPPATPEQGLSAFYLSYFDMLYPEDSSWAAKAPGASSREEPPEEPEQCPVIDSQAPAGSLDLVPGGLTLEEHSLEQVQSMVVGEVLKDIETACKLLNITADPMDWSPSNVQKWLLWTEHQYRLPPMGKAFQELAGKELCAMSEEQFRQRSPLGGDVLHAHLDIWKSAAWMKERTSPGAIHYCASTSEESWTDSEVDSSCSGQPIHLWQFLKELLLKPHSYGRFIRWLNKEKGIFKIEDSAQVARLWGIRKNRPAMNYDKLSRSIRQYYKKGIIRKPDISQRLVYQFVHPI
The following applies: protein: recombinant; tags: N-terminal GST; dsDNA, one strand shown. The procedure, abridged:
as §1

The next experiment addresses T10, ETV7 (Homo sapiens, UniProt Q9Y603 1-341).
T10 sequence: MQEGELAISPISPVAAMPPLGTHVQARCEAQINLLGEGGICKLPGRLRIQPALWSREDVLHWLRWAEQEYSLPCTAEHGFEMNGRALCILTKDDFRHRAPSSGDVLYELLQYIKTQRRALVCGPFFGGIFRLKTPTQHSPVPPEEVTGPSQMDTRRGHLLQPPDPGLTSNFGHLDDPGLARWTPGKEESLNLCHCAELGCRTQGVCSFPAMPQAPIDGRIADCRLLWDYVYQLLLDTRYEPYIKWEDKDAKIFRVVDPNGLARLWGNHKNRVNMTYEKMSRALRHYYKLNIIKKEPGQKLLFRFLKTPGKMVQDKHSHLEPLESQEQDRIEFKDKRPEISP
Particulars: protein: recombinant; tags: N-terminal GST; dsDNA, one strand shown. The method, boiled down:
as §1

Another experiment concerns the target T11, ELF5 (Homo sapiens, UniProt Q9UKW6-2 1-255).
T11 sequence: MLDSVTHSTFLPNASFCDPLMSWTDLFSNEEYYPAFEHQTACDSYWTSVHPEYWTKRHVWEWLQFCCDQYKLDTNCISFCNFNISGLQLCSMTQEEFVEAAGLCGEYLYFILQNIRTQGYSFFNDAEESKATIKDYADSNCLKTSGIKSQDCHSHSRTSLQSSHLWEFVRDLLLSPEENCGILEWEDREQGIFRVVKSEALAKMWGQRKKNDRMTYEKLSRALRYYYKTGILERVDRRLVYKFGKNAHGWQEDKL
The following applies: protein: recombinant; tags: N-terminal GST; dsDNA, one strand shown. The procedure, abridged: as §1

In a further experiment the target is T12, ETV3 (Homo sapiens, UniProt P41162-2 1-143).
T12 sequence: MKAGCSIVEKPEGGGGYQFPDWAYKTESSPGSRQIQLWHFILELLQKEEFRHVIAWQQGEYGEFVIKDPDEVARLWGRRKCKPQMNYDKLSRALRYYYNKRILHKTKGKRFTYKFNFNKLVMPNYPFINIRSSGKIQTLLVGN
The following applies: protein: recombinant; tags: N-terminal GST; dsDNA, one strand shown. The method, boiled down: as §1

For the next experiment, the target named is ETV6 (Homo sapiens, UniProt P41212 1-452). The following applies: protein: recombinant; tags: N-terminal GST; dsDNA, one strand shown. The method, boiled down: as §1
Chain of ETV6 (P41212 whole entry): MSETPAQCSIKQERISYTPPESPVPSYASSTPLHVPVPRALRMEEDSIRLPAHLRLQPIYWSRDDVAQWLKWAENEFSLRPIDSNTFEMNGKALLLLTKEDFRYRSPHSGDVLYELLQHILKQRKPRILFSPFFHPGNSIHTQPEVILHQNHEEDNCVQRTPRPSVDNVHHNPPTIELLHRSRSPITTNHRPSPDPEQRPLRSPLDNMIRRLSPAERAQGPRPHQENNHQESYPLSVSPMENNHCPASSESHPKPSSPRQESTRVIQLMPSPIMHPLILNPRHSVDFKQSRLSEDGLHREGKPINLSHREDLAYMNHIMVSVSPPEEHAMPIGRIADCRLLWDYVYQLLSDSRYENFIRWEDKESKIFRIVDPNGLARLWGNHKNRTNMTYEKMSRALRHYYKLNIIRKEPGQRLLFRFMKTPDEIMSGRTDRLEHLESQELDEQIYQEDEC

Chain of ELF4 (Q99607 whole entry): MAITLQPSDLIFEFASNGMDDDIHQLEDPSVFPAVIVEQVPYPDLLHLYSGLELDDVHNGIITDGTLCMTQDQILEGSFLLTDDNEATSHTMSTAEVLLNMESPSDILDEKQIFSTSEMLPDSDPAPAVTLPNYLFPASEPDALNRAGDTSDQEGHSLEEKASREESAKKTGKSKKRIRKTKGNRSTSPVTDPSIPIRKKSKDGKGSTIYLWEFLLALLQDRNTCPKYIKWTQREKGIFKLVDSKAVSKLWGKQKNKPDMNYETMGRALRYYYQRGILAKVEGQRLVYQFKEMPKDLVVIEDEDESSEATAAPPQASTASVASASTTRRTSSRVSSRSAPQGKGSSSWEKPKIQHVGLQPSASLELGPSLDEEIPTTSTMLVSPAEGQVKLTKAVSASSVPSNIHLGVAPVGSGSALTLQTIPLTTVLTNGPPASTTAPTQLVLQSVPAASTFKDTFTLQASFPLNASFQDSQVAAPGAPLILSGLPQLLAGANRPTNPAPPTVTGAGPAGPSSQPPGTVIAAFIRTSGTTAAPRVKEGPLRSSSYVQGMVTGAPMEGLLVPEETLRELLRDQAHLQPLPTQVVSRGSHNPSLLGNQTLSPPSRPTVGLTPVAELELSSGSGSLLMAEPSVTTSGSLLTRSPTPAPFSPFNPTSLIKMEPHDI
Chain of CRX (O43186 whole entry): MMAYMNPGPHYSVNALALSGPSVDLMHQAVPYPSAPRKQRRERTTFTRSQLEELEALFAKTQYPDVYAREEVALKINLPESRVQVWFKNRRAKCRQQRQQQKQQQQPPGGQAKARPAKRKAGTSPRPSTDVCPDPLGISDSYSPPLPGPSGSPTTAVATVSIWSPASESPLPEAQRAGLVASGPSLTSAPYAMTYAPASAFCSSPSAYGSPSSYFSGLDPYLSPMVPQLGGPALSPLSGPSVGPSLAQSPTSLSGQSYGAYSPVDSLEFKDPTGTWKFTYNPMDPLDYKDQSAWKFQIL
Chain of ETV5 (P41161 whole entry): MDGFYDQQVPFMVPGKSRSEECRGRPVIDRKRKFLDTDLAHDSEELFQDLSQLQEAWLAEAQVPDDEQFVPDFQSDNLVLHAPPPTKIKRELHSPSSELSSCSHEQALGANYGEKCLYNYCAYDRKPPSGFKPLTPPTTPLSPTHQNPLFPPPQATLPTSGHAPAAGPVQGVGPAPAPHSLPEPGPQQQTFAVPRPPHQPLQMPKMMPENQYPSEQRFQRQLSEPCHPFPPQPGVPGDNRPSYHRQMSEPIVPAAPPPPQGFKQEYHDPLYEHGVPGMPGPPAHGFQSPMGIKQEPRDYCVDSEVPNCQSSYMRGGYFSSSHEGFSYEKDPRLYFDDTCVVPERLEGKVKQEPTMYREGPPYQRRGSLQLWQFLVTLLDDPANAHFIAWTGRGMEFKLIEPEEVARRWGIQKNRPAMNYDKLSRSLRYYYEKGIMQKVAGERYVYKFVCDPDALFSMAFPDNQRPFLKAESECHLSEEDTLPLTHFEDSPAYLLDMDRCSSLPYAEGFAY

As for CCCTAC, the binding signal with FEV is 1.46 fold enrichment (6-mer frequency, TF over GST control); with ETV5, 1.43 fold enrichment (6-mer frequency, TF over GST control); with HSF1, 1.13 fold enrichment (6-mer frequency, TF over GST control); in the experiment with SPIC it was 1.45 fold enrichment (6-mer frequency, TF over GST control); with ELF4, 1.47 fold enrichment (6-mer frequency, TF over GST control); with ELK4, 1.53 fold enrichment (6-mer frequency, TF over GST control). Also, the binding signal with ETV2 was 1.22 fold enrichment (6-mer frequency, TF over GST control); with ELF3, 1.48 fold enrichment (6-mer frequency, TF over GST control); in the experiment with CRX it was 1.19 fold enrichment (6-mer frequency, TF over GST control); with ETV1, 1.46 fold enrichment (6-mer frequency, TF over GST control); with ERF, 1.37 fold enrichment (6-mer frequency, TF over GST control); with ETV3L, 1.53 fold enrichment (6-mer frequency, TF over GST control). Besides, the binding signal in the experiment with ETS2 was 1.42 fold enrichment (6-mer frequency, TF over GST control); with SPDEF, 1.43 fold enrichment (6-mer frequency, TF over GST control); in the experiment with ETV7, 1.37 fold enrichment (6-mer frequency, TF over GST control); with ELF5, 1.61 fold enrichment (6-mer frequency, TF over GST control); in the experiment with ETV3, 1.41 fold enrichment (6-mer frequency, TF over GST control); in the experiment with ETV6 it was 1.6 fold enrichment (6-mer frequency, TF over GST control).
